According to PubChem BioAssay AID2314 (National Center for Advancing Translational Sciences (NCATS), 2010):
Out of some 300,000 compounds screened, about 37,000 (12%) were called active. For the sample, actives were picked, then their nearest neighbours and some compounds at random. Unmarked numbers belong to inactive results. No stated cut-off is given here; in the data, active means max response mostly above about 13% (no sharp cut-off); inactive means mostly below about 14%.

assay: Cycloheximide Counterscreen for Small Molecule Inhibitors of Shiga Toxin; details: cell reporter, cycloheximide protein synthesis inhibition counterscreen; stronger effect = higher value; further: read at 38.3 µM for the half of the compounds with a filed dose; 0% is about no effect

| Compound | max response |
| --- | --- |
| CCOc1ccc(NC(=O)CC2NCCNC2=O)cc1 (stereo not drawn) | 0.991% |
| O=C(Nc1ccc(F)cc1)C1CCN(C(=O)c2ccc([N+](=O)[O-])cc2)CC1 | 3.26% |
| Cn1cc(C(=O)c2ccc(Cl)cc2Cl)cc1C(=O)NN | -5.78% |
| N#Cc1cc([N+](=O)[O-])ccc1Oc1cccc(/C=N/NC(=O)c2ccc(Cl)cc2)c1 | -2.97% |
| Cc1cccc(NC(=O)c2sc3nc(N4CCOCC4)c4c(c3c2N)CCCC4)c1 | 14.3% (active) |
| c1ccc(CCc2nc(-c3ccncc3)no2)cc1 | 30.3% (active) |
| COc1cc(NC(=S)NNC(=O)CC(C)C)c(OC)cc1Cl | -6.7% |
| CCCNCc1cc(OCC)c(OCC(=O)Nc2ccccc2)cc1Br | -0.891% |
| COCCCNC(NC(=O)c1ccc(OC)cc1)C(Cl)(Cl)Cl (stereo not drawn) | -1.44% |
| O=C(Nc1sc2c(c1-c1nc3ccccc3[nH]1)CCCC2)C1CC1 | 16.7% |
| COc1ccc(C(=O)n2nc(C)c(Br)c2C)cc1OC | -2.74% |
| O=C(CCN1C(=O)c2ccncc2C1=O)Nc1ccc2c(c1)OCCO2 | 1.67% |
| COc1ccc(Br)cc1C(=O)Nc1cccc(C)c1C | -3.3% |
| Cc1cc(C)cc(NC(=O)CN2C(=O)c3ccccc3C2=O)c1 | -2.91% |
| CCS(=O)(=O)n1nc(-c2ccc(OC)cc2)nc1SC | 23.6% (active) |
| COc1cc(C(=O)OCc2ccc([N+](=O)[O-])cc2)cc(OC)c1OC | -1.24% |
| COc1ccccc1Oc1nc(-c2cccnc2)nc2ccccc12 | 6.84% |
| CCOc1cc(/C=N/NC(=O)CN2CCCCC2)ccc1O | -1.36% |
| COc1ccc(C(C(=O)NC(C)(C)C)N(Cc2ccc(F)cc2)C(=O)CCC(=O)Nc2cc(C)on2)cc1 (stereo not drawn) | -0.261% |
| CC1CCc2sc(C(=O)N/N=C/C3CCCCC3)cc2C1 (stereo not drawn) | 8.2% |
| O=C(CCS(=O)(=O)c1ccc2c(c1)NC(=O)CS2)NCc1ccccc1Cl | -3.16% |
| C/C(=N\NS(=O)(=O)c1ccccc1)c1c(O)cc(C)oc1=O | 3.15% |
| COC(=O)N/N=C/c1ccc(-c2ccc(Cl)c(Cl)c2)o1 | 51.5% (active) |
| Cc1oc2cc(Br)c(O)c(Br)c2c1C(=O)c1ccccc1 | 13.7% |

| Compound | max response |
| --- | --- |
| O=S(=O)(Nc1ccc(OC(F)(F)F)cc1)c1cccc2nonc12 | -2.47% |
| CC(Oc1cc2oc(=O)c3c(c2cc1Cl)CCCC3)C(=O)NCc1ccncc1 (stereo not drawn) | -1.94% |
| Cc1cccc(N2CCN(C(=O)/C=C/c3ccco3)CC2)c1C | 15.1% (active) |
| CCn1c(=O)c(=O)[nH]c2c(=O)oc3ccc(S(=O)(=O)Nc4ccc(OC)cc4)cc3c21 | -4.34% |
| COc1ccc(Nc2cc(Sc3ccc(OC)cc3)ncn2)cc1 | 12.3% |
| Cc1cnc(NC(=O)c2ccccn2)s1 | 26.4% (active) |
| Cc1ccc(CN2CCN(c3ncccn3)CC2)c(C)c1 | 1.42% |
| COC(=O)Cc1csc(/N=C/c2c(O)n(-c3cccc(C(F)(F)F)c3)c(=O)c3ccccc23)n1 | -0.585% |
| COc1cc(/C=C2\C(=N)N3N=C(CC(=O)N4CCOCC4)SC3=NC2=O)cc(OC)c1OC | -8.71% |
| O=S(=O)([N-]c1nc2ccccc2nc1-[n+]1ccc(Cc2ccccc2)cc1)c1ccc(Br)s1 | 10.5% (active) |
| O=C(NCc1cccnc1)C(=O)Nc1nc(-c2ccccc2)cs1 | 39.9% (active) |
| Cc1onc(-c2ccccc2Cl)c1C(=O)NCCn1ccc2ccccc21 | -2.37% |
| N#Cc1cc([N+](=O)[O-])ccc1NCC1CCCO1 (stereo not drawn) | -4.48% |
| CC1=Nn2c(nnc2-c2ccccc2)SC1 | 1.95% |
| CC(=O)Nc1ccc(C(=O)N(C2=NC(C)CS2)c2ccc(Cl)cc2)cc1 (stereo not drawn) | 28.7% (active) |
| COc1ccc(/C=C(\NC(=O)c2ccc(OCC(C)C)cc2)C(=O)OCc2ccco2)cc1 | -1.98% |
| C=CCC1CCC(=O)N2CCCC12 (stereo not drawn) | -5.3% |
| Cc1ccc(NC(=O)c2nc[nH]c2C(=O)N[C@@H](CCCCNC(=O)OC(C)(C)C)C(=O)OC(C)(C)C)cc1 | -3.36% |
| COc1ccc(CCNC(=O)c2ccco2)cc1 | 33% (active) |
| O=C(NNc1ccccn1)c1ccc(Cl)nc1 | 2.34% |
| C=CCn1c(=NC(=O)c2ccc(S(=O)(=O)N3CCCC3)cc2)sc2cc(NC(C)=O)ccc21 | -4.67% |
| COc1ccccc1N(C)C(=O)c1cc(S(=O)(=O)N2CCc3ccccc32)cn1C | 0.704% |
| Cc1nnc2n1N=C(c1ccc3c(c1)NC(=O)CO3)CS2 | -0.735% |
| COc1cc(C(O)c2nc3ccccc3n2C)cc(OC)c1OC (stereo not drawn) | 0.887% |

| Compound | max response |
| --- | --- |
| Cc1ccc(C)c(OCCC(=O)OCC(=O)N2CCN(c3ccccc3)CC2)c1 | -1.98% |
| COc1cc(/C=C2\SC(=O)NC2=O)ccc1OCc1ccc(Cl)nc1 | -3.18% |
| CCC(=O)N1CCc2cc(S(=O)(=O)CCC(=O)N3CCN(c4ccccc4F)CC3)ccc21 | 2.85% |
| COC(=O)C(=Nc1ccccc1)/C(C(=O)C(=O)N(C)c1ccccc1)=C(\O)c1ccc(Cl)cc1 | 23.6% (active) |
| O=C(Nc1ccc(Cl)cc1)Nc1nnc(/C=C/c2ccccc2)s1 | 6.47% |
| CC(C)(C)C(=O)OCc1nc(-c2ccc(O)c(O)c2)cs1 | 5.11% |
| O=C(Cc1cccs1)Nc1nnc(SCc2ccc(F)cc2)s1 | -3.78% |
| COC(=O)c1sc(NC(=O)c2csc3c2CCCC3)nc1C | 52.4% (active) |
| Cc1cc2ncn(CCCCOc3ccccc3)c2cc1C | -2.02% |
| CCOC(=O)C1=C(N)N(c2ccc(C)cc2)C2=C(C(=O)CCC2)C1c1cccs1 (stereo not drawn) | 5.25% |
| CN1CCN(C(=O)c2ccccc2NC(=O)COc2ccccc2Cl)CC1 | 16.7% |
| COc1ccc(OC)c(NC(=O)C2CCCN2S(=O)(=O)c2cccc3nsnc23)c1 (stereo not drawn) | 12.5% |
| COCC(=O)N1CCc2ccc(NC(=O)c3ccccc3Cl)cc2C1 | -1.85% |
| Fc1ccc(-c2nnc(CSc3nnc(-c4ccc5c(c4)OCO5)o3)o2)cc1 | 26% (active) |
| CC(OC(=O)c1ccccc1OCc1ccc(Cl)cc1)C(N)=O (stereo not drawn) | 2.27% |
| CCOc1ccc(NC(=O)NNC(=O)c2ccc(Cl)cc2Cl)cc1 | -2.33% |
| Cc1cc(C)c2nc(NC(=O)c3ccc4c(c3)OCO4)sc2c1 | -3.86% |
| O=C(Nc1cccc(F)c1)NC1CCCc2ccccc21 (stereo not drawn) | -2.71% |
| CCCC(=O)N1c2ccccc2NC2=C(C(=O)CCC2)C1c1ccc(F)cc1 (stereo not drawn) | -1.45% |
| Cn1c(=O)n(C)c2cc(C(=O)Nc3ccc4c(c3)OCO4)ccc21 | 21.7% (active) |
| Cc1ccc(O)c(/C=N/NC(=O)COc2ccc3c(C)cc(=O)oc3c2)c1 | -8.1% |
| Cc1cc(OC(C)C(=O)NC2CC(C)(C)NC(C)(C)C2)c2c(C)cc(=O)oc2c1 (stereo not drawn) | 2.41% |
| COc1ccc(C(=O)N(C)CC(O)c2ccccc2)cc1OC1CCN(C(C)=O)CC1 (stereo not drawn) | 3.8% |
| Cn1c(=O)c2c(nc(N3CCCCCC3)n2CC(=O)c2ccc(Br)cc2)n(C)c1=O | 4.19% |

| Compound | max response |
| --- | --- |
| CC(=O)Nc1cccc([N+](=O)[O-])c1 | 5.16% |
| CC(=O)Nc1sc2c(c1C(c1cccc(F)c1)N1CCN(CCO)CC1)CCCC2 (stereo not drawn) | -2.8% |
| O=C(c1cn(-c2ccccc2)nc1-c1cc2ccccc2oc1=O)N1CCOCC1 | 6.82% |
| COc1ccc(C(C(=O)NC2CCCCC2)N(C(=O)Cc2c[nH]c3ccccc23)c2ccccc2)cc1OC (stereo not drawn) | -2.16% |
| CCn1c(=O)n(CC)c2cc(N3CCCC3)c(NC(=O)c3ccccc3Br)cc21 | -1.85% |
| CN1OC(COC(=O)c2ccc(Cl)cc2)CC1c1ccccc1 (stereo not drawn) | 66.4% (active) |
| O=C(Nc1nnc(CCc2ccccc2)s1)C1CCCO1 (stereo not drawn) | 14.8% (active) |
| O=C(/C=C\c1ccc2c(c1)OCO2)NC1(C(=O)Nc2ccc3c(c2)OCCO3)CCCCC1 | -4.38% |
| O=C(/C=C/c1ccc(F)cc1)Nc1cccc(S(=O)(=O)Nc2cccc(C(F)(F)F)c2)c1 | -2.37% |
| O=C(NCCCn1ccnc1)c1cc(Br)c(Br)s1 | -0.73% |
| Cc1ccc(Cn2ccc(NC(=O)c3cc(C(C)C)on3)n2)cc1 | 48% (active) |
| O=C(NCc1ccco1)c1cccn2c(=O)c3c4c(sc3nc12)CCCC4 | 13.5% |
| Nc1ncc(CN2CCCC(C(=O)Nc3ccc(-c4ccco4)cc3)C2)cn1 (stereo not drawn) | -1.66% |
| O=C(COc1ccc(S(=O)(=O)N2CCCCC2)cc1)NCc1ccccn1 | 0.485% |
| Cc1csc(Nc2ccc(Cl)cc2)[n+]1-c1ccc(Cl)cc1 | 8.25% |
| O=C(Nn1cnnc1)c1cc(Cl)ccc1Cl | 1.72% |
| COCCCN1C(=O)c2ccc(C(=O)Nc3ccc(OC)cc3OC)cc2C1=O | 0.803% |
| COc1ccc(NS(=O)(=O)c2cccc3nsnc23)cc1Cl | -2.31% |
| COc1ccc2nc(NC(=O)NC3CCCCC3)sc2c1 | 47.7% (active) |
| OCCC#Cc1ccc(CN2CCN(Cc3ccsc3)C(CCO)C2)cc1 (stereo not drawn) | 11.5% |
| N/C(=N\OC(=O)c1cc(-c2ccccc2)nc2ccccc12)c1ccncc1 | -3.22% |
